Common to all, as to assay: NCI-60 one-dose screen, 48 h (100 = growth as untreated, 0 = no growth, -100 = all killed)
Common to all, as to conditions: 10 µM unless noted

The subject of experiment [1] is T-47D breast.
In experiment [2] the test system is BT-549 breast.
Experiment [3] concerns MDA-MB-435 melanoma.
Experiment [4] has as its system SW-620 colon.
Experiment [5] has as its system MCF7 breast.
Experiment [6] relates to HCT-116 colon.
Experiment [7] has as its system HCC-2998 colon.
Experiment [8] has as its system KM12 colon.

Each structure is given as a SMILES string. About 83,000 compounds went through this panel and 20% of them were active in at least one assay; those are over-represented in the sample as a whole.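 96-well plates, one dose, 48 hours. Percent growth reported; active if below 10.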 Values without a mark were called inactive. The source made the active and inactive calls.

With `CNC(=O)c1ccccc1Nc1nc(Nc2cc(OC)c(OC)c(OC)c2)ncc1Br`, the growth in experiment [1] was -25.2% (active); in experiment [2], -93.5% (active); in experiment [3], 6.45% (active); in experiment [4] it was 5.27% (active); in experiment [5], 1.48% (active); in experiment [6], 1.45% (active). The values for the growth in experiment [7] and in experiment [8] were -32.5% (active) and 7.57% (active), respectively.
In the case of `COc1ccc(C#Cc2ccc(=O)oc2-c2cc(OC)c(OC)c(OC)c2)cc1O`, the growth in experiment [1] is 45.2%; in experiment [2], 44.8%; in experiment [3], 0.895% (active); in experiment [4] it was 31.2%; in experiment [5], 16%; in experiment [6] it was 14.9%. The values for the growth in experiment [7] and in experiment [8] were 9.46% (active) and 26.8%, respectively.
For `COc1cc(Cl)c(C)cc1NC(=O)c1cc2ccccc2cc1O`, the growth in experiment [1] was 11.5%; in experiment [2], 22.9%; in experiment [3], 3.68% (active); in experiment [4], 21.2%; in experiment [5] it was 17.2%; in experiment [6] it was 4.6% (active). Moreover, the growth is 17% in experiment [7] and 9.32% (active) in experiment [8].
Turning to `COc1ccc(C2=CC(c3cc(OC)c(OC)c(OC)c3)n3ncnc3N2)cc1` (configuration not stated), the growth in experiment [1] was 62.9%; in experiment [2] it was 4.42% (active); in experiment [3], -21.9% (active); in experiment [4], 21.5%; in experiment [5], 15%; in experiment [6], 0.658% (active). Besides, the growth is 26.5% in experiment [7] and 6% (active) in experiment [8].
For the compound `Nc1ncnc2c1N=C(c1ccc3c(c1)OCO3)CC(c1cccc(Nc3ccnc4cc(C(F)(F)F)ccc34)c1)N2` (configuration not stated), the growth is 87.5% in experiment [1]; 112% in experiment [2]; 92.6% in experiment [3]; 69.1% in experiment [4]; 36.6% in experiment [5]; 70.3% in experiment [6]. The growth was 90.6% in experiment [7] and 50.1% in experiment [8].
Take `CC(=O)ON1CCCC(P(=O)(OCCSC(=O)C(C)(C)C)OCCSC(=O)C(C)(C)C)C1=O` (configuration not stated): the growth was 14.8% in experiment [1]; 30.9% in experiment [2]; 48.5% in experiment [3]; 30.9% in experiment [4]; 13.9% in experiment [5]; 10.5% in experiment [6]. The figures for the growth in experiment [7] and in experiment [8] were 11% and 5.16% (active), respectively.
Take `COc1ccc2[nH]cc(-c3nc(-c4c[nH]c5c(Cl)nccc45)cs3)c2c1`: the growth in experiment [1] is 24.5%; in experiment [2], 51.3%; in experiment [3] it was 51.8%; in experiment [4], 1.95% (active); in experiment [5], 54.7%; in experiment [6], 36.4%. For the same compound, the growth in experiment [7] was 68.6%; in experiment [8], 33.3%.
With `COc1ccc(C2CC(c3cc(OC)c(OC)c(OC)c3)=NO2)cc1OCCCCOc1cc2c(cc1OC)C(=O)N1CCC[C@H]1C=N2` (some centres not stated), the growth is 11.4% in experiment [1]; -71.4% (active) in experiment [2]; -58.1% (active) in experiment [3]; -21.9% (active) in experiment [4]; 5.25% (active) in experiment [5]; 8.33% (active) in experiment [6]. The growth in experiment [7] is -67.3% (active); in experiment [8], -22% (active).
In the case of `COc1ccc(Nc2ncccc2/C=C/C(=O)c2cc(OC)c(OC)c(OC)c2)cc1`, the growth in experiment [1] is -4.22% (active); in experiment [2] it was -35% (active); in experiment [3], -35.8% (active); in experiment [4], -68.3% (active); in experiment [5] it was -61.3% (active); in experiment [6] it was -50.2% (active). Besides, the growth in experiment [7] was -75.9% (active); in experiment [8], -87.5% (active).
Regarding `N#Cc1c(Nc2ccc(N3CCOCC3)cc2)nc(SCC(=O)c2ccc(Br)cc2)nc1-c1ccccc1`, the growth was 102% in experiment [1]; 115% in experiment [2]; 109% in experiment [3]; 109% in experiment [4]; 94.8% in experiment [5]; 87.9% in experiment [6]. Moreover, the growth in experiment [7] was 100%; in experiment [8], 103%.
For `COc1cc(OC)c(C(=O)C(CN(C)C)CN(C)C)cc1OC`, the growth is -17.6% (active) in experiment [1]; 74.5% in experiment [2]; 80.9% in experiment [3]; -83.3% (active) in experiment [4]; 10.6% in experiment [5]; -65.6% (active) in experiment [6]. For the same compound, the growth in experiment [7] was 110%; in experiment [8] it was 111%.
In the case of `CCCCNc1cc(-c2cn[nH]c2-c2cc(C)cc(OC)c2)nc(-c2cccnc2)n1`, the growth is 49.7% in experiment [1]; 85.3% in experiment [2]; 92.1% in experiment [3]; 107% in experiment [4]; 88.1% in experiment [5]; 91.7% in experiment [6]. The growth in experiment [7] is 106%; in experiment [8], 93.9%.
Regarding `Cc1ccc(C)c2c(C)c(C(=O)Nc3cccc(-n4cccn4)c3)oc12`, the growth in experiment [1] was 7.95% [50 µM] (active); in experiment [2], 61.5% [50 µM]; in experiment [3], 69.9% [50 µM]; in experiment [4], 70.2% [50 µM]; in experiment [5], 13.2% [50 µM]; in experiment [6] it was 50.7% [50 µM]. In addition, the growth in experiment [7] was 81.2% [50 µM]; in experiment [8], 56.3% [50 µM].
For the compound `COc1cc(NC(=O)c2cncnc2Nc2ccc3c(ccn3Cc3ccccn3)c2)cc(OC)c1`, the growth in experiment [1] was 45.3%; in experiment [2], 34.9%; in experiment [3] it was -6.69% (active); in experiment [4], 23.6%; in experiment [5], 31.2%; in experiment [6], 18.2%. Moreover, the values for the growth in experiment [7] and in experiment [8] were 67.8% and 33.7%, respectively.
